Molecules are shown by their SMILES. The whole screen tested about 96,000 compounds, of which about 20,000 (21%) were called active.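 The calls were made as follows: active = CYP2C19 inhibition above a set limit at 5 µM in the primary screen (cut at about 50% in these data); inactive = the rest.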 Not all results are given here.

Chain of Cytochrome P450 2C19 (Homo sapiens) (P33261 whole entry, looked up): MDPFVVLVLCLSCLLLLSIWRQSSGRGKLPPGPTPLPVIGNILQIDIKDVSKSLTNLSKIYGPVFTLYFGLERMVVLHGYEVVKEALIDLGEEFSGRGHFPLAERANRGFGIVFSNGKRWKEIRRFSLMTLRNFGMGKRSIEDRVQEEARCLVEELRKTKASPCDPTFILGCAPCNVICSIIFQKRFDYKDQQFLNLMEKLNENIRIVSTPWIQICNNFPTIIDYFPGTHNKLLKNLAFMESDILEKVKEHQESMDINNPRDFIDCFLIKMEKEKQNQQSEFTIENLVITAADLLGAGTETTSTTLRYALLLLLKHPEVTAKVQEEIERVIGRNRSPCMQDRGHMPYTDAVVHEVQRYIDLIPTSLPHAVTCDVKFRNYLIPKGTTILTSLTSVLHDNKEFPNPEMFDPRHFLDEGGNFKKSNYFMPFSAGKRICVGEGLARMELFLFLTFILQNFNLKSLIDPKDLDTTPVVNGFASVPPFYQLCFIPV

The experiment addresses Cytochrome P450 2C19 (Homo sapiens) (UniProt P33261). Kind of experiment: blockers of cytochrome P450 2C19 activity – biochemical, luminescence, ADME assay, primary screen (AID 778).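 Also: plate controls were negative control wells for no effect and 2.5 mM tranylcypromine positive control for full effect.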 The settings on record: CYP2C19 Supersomes, luciferin-H EGE luminescence, 30 min; at 5 µM; stronger effect = higher value.
Consider `C=CCn1c(SCCOc2ccc(OC)cc2)nnc1C(NC(=O)c1ccc(OC)cc1)C(C)C` (configuration not stated), for which the inhibition was 35.4% (inactive). The figure for `CCCC(=O)N=c1sc2cccc(F)c2n1C` is 44.7% (inactive); for `CCC1(CC)Cc2ccccc2-c2nc3ccccc3c(=O)n21` it is 13.4% (inactive). As to `COC(=O)[C@H](C)NC(=O)Nc1ccc(OC(F)(F)F)cc1`, the inhibition was 9.5% (inactive). With `CCc1ccc(N2CC(C(=O)NC3=NCCS3)CC2=O)cc1` (configuration not stated) the figure was -1.1% (inactive); with `Cc1ccc2c(c1)-c1c(ssc1=S)C(C)(C)N2C(=O)CN1C(=O)c2ccccc2C1=O`, 25.1% (inactive); with `CCCCc1nc2ccccc2c(=O)n1NC(=O)c1c(O)c2cccc3c2n(c1=O)CC3`, 8% (inactive). Regarding `Cc1ccc(SCC(=O)NC(=O)NCc2ccco2)c(C)c1`, the inhibition is 27% (inactive). With `COCCCNC(=O)C1CC(=O)N(c2ccc(C)cc2)C1` (configuration not stated) the figure was 5.7% (inactive). With `O=C(N/N=C\c1cccc(Br)c1)c1ccccc1-n1cccc1` the figure was 73.3% (active); with `CCCc1[nH]nc2c1C(c1c(C)nn(-c3ccccc3)c1Cl)C(C#N)=C(N)O2` (configuration not stated), 49.2% (inactive). In the case of `O=C(Nc1ccc(Cl)cc1)N1CCc2[nH]c3ccccc3c2C1`, the inhibition was 13.4% (inactive). The figure for `CCCN(Cc1cc2cccc(C)c2[nH]c1=O)S(C)(=O)=O` is 23% (inactive).

In the case of `S=C1SCN(CCN2CCOCC2)CN1Cc1ccccc1`, the inhibition is 25.3% (inactive). As to `O=C(NCCSc1ccccc1)c1ccco1`, the inhibition is 21.8% (inactive). As for `CC1(N2CCOCC2)CC2(O)C(=[N+]1[O-])CCc1nonc12` (configuration not stated), the inhibition is 21.6% (inactive).

`COc1cc(NC(=O)N2CCOCC2)cc(OC)c1`: the inhibition is -9.7% (inactive). For `Cc1cc(C)c(C#N)c(SCc2ccccc2C(=O)O)n1`, the inhibition is -6% (inactive).

For `CC(C)=C(NC(=O)c1ccco1)C(=O)NCCc1nc2ccccc2[nH]1`, the inhibition was -12.2% (inactive). Consider `CCOC(=O)C1=C(O)CSC1=Nc1cccc(Cl)c1`, for which the inhibition was 9.1% (inactive). The figure for `CCc1ccc(NC(=O)CSc2nnc(-c3cnccn3)n2Cc2ccco2)cc1` is 21.4% (inactive). The figure for `Cc1ccc(C)c2[nH]c(=O)c(CCNC(=O)CC(C)C)cc12` is 29.7% (inactive); for `Cc1cccc(CSc2nnc(NC(=O)CSc3nnc(C)s3)s2)c1` it is 20.2% (inactive). As to `O=C1N=C(N2CCOCC2)S/C1=C\C=C/c1ccccc1`, the inhibition is 10.8% (inactive).

In the case of `Cn1c(Cc2csc(N)n2)nnc1SC/C=C/c1ccccc1`, the inhibition is 61.6% (active).

Regarding `C1=C(CCNc2ncnc3c2cnn3-c2ccccc2)CCCC1`, the inhibition is 9.8% (inactive). In the case of `Cc1noc(NS(=O)(=O)c2ccc(NC(=O)C34CCC(CC3)C4)cc2)c1C`, the inhibition was -12.3% (inactive). With `CCN(CC)P(=O)(C(NC(=O)OC)C(F)(F)C(F)(F)C(F)(F)C(F)F)N(CC)CC` (configuration not stated) the figure was 10% (inactive); with `Cc1csc(=NC(=O)c2ccccc2)n1CCO`, 49.7% (inactive); with `Cc1ccc(NC(=S)NCCN2CCOCC2)cc1`, 23% (inactive). `CCOC(=O)C1=C(C)Nc2sc(C(=O)c3ccc(Br)cc3)c(N)c2C1c1ccc(C(=O)OC)cc1` (configuration not stated): the inhibition is 88.2% (active). With `COc1ccc(S(=O)(=O)N2CCCC2)c(C)c1C` the figure was 72.2% (active); with `O=C(COC(=O)c1ccc(S(=O)(=O)N2CCc3ccccc3C2)cc1)NC(=O)NCc1ccco1`, 8.9% (inactive). Consider `COc1ccc(S(=O)(=O)N2CCN(c3ncnc4c(-c5ccccc5)nsc34)CC2)cc1`, for which the inhibition was 38.2% (inactive). The figure for `CC(C)=CC(=O)Nc1nnc(-c2ccc(F)cc2)s1` is 4.7% (inactive). The figure for `Cn1c(SCC(=O)C(C)(C)C)nnc1-c1ccccn1` is 33.5% (inactive). For `Cc1c(NC(=O)/C=C/C(=O)O)cccc1[N+](=O)[O-]`, the inhibition is 26.2% (inactive). On to `Cc1nn(CCOc2ccccc2)c(=O)n1-c1ccccc1F`, for which the inhibition was 53.1% (active). The figure for `CCN1CC=C2C(C#N)=C(N)C(C#N)(C#N)[C@H](c3ccoc3)[C@H]2C1` is 7.1% (inactive); for `Cc1cc(=O)oc2cc(OC(C)C(=O)Nc3ccc(N4CCOCC4)cc3)ccc12` (configuration not stated) it is 27.5% (inactive). Turning to `COC(=O)c1ccccc1NC(=O)CSc1ccccn1`, the inhibition is 26.9% (inactive). Regarding `O=C(CCCn1c(=O)oc2ccccc21)Nc1cccnc1`, the inhibition is 24.5% (inactive). The figure for `COc1cc(C(O)c2nc3ccccc3n2C)cc(OC)c1OC` (configuration not stated) is 46.5% (inactive). The figure for `COc1ccccc1C(=O)C(O)c1ccccc1OC` (configuration not stated) is 55.8% (active). With `CC(C)[C@H](NC(=O)Nc1ccc(S(N)(=O)=O)cc1)C(=O)O` the figure was -1.3% (inactive); with `O=C(Nc1ccccc1N1CCN(c2ccccc2)CC1)c1cccc(F)c1`, 79.2% (active); with `COC(=O)CNC(c1ccccc1Cl)c1cc(Br)ccc1NC(=O)CCN1CCOCC1` (configuration not stated), -3.3% (inactive).

As for `COCCCNC(=O)COc1cc(C)c(Cl)c(C)c1`, the inhibition is 86.2% (active). The figure for `Cc1cc2nnc(SCC(=O)N3CCN(c4ccccc4)CC3)n2c(N)n1` is -9.1% (inactive).

As for `CCCN1C(=O)C(NC(C)=O)c2cc(OC)ccc21` (configuration not stated), the inhibition was -12.9% (inactive). With `Cc1cnc(NC(=O)CSc2nnc(C)s2)s1` the figure was 19.7% (inactive); with `Cc1ccc(-n2nc3ccc(NC(=O)/C=C/c4ccco4)cc3n2)cc1C`, -6.9% (inactive).

Regarding `CCOC(=O)CSc1nccc(N(C)C)c1C#N`, the inhibition is 25.5% (inactive). With `Cc1ccc(NC(=O)NCC(c2cccnc2)N2CCOCC2)cc1` (configuration not stated) the figure was -7.8% (inactive); with `O=C(O)Cc1ccc(NC(=O)C2CCCCC2C(=O)O)cc1` (configuration not stated), 2.3% (inactive); with `C=CCNC(=O)c1cc2nc(C3CC3)cc(C(F)F)n2n1`, 51.2% (active).

Consider `O=c1c([N+](=O)[O-])cc(C(F)(F)F)cn1Cc1cccc(Cl)c1`, for which the inhibition is 24.2% (inactive). For the compound `CC(c1nnc(SCC(=O)Nc2sccc2C#N)n1-c1ccc(Cl)cc1)N(C)C` (configuration not stated), the inhibition was 31.1% (inactive). With `CSc1nc2nc3c(c(=O)n2[nH]1)CCC3` the figure was 4.1% (inactive). With `COC(=O)CSc1nnc(-c2cccnc2)o1` the figure was 7.2% (inactive); with `Cc1ccccc1NC(=O)c1cnn(-c2ccccc2)c1NC(=O)c1ccco1`, -2.6% (inactive). As to `C/C(Cl)=C\Cn1c(Nc2cccc(C)c2)nc2c1c(=O)n(C)c(=O)n2C`, the inhibition was -5.6% (inactive). The figure for `CCCOc1ccc(Cn2c(O)cc(=O)[nH]c2=O)cc1` is -7.8% (inactive); for `Cc1cc(C)cc(OCC(=O)Nc2nc3ccc([N+](=O)[O-])cc3s2)c1` it is 19.6% (inactive); for `CCCC(=O)Nc1cc(OCC)c(NC(=O)NC2CCCCC2)cc1OCC` it is 10.5% (inactive). With `Cc1nc2cc(NC(=O)CSc3nc4c(C)cccc4cc3C#N)ccc2s1` the figure was 6.7% (inactive).

Take `N#CC1=C(SCc2ccccc2)NC(=O)C(C#N)C12CCCC2` (configuration not stated): the inhibition is 63.9% (active).

As for `CCOC(=O)C(C)Sc1nc2ccccc2c(=O)n1CC1CCCCC1` (configuration not stated), the inhibition is 71.3% (active). In the case of `Clc1ccc(-c2cc(COc3ccccc3)no2)cc1Cl`, the inhibition was 10.4% (inactive).

For the compound `Nc1nonc1-c1nc2ccccc2n1Cc1ccc(F)cc1`, the inhibition is 44.1% (inactive). With `CCOCCOCCC(C(=O)O)P(=O)(c1ccccc1)c1ccccc1` (configuration not stated) the figure was -2.4% (inactive); with `CCCCNC(=O)CCn1c(=S)[nH]c2cc3c(cc2c1=O)OCO3`, 41.9% (inactive). With `O=C(Nc1nnc(SCc2ccccc2)s1)c1ccco1` the figure was 2.5% (inactive); with `Cn1cccc1Cc1nnc(SCC(=O)NCCc2ccccc2)n1-c1ccc(F)cc1`, 59.6% (active); with `CC(Sc1nc2ccccc2c(=O)n1Cc1ccco1)C(=O)c1ccccc1` (configuration not stated), 74.1% (active). With `COc1cccc(OC)c1OCCN1CCN(C(=O)c2ccco2)CC1` the figure was 21% (inactive).

As to `COCC(C)n1c(SCc2ccc(C(=O)OC)o2)nc2ccccc2c1=O` (configuration not stated), the inhibition is 96.7% (active).

As to `CCCC(O)(c1ccc(OC)cc1)C(CN(C)C)c1ccccc1` (configuration not stated), the inhibition was -13.2% (inactive). The figure for `CN(C)c1ccc(CNC23CN4CN(CN(C4)C2)C3)cc1` is 0.2% (inactive); for `COC(=O)Cn1c2ccc(C)cc2c2nc(C)sc21` it is -3.3% (inactive). As to `CCOC(=O)N1CCN(C(=O)C2CC(c3ccc(F)cc3)=NO2)CC1` (configuration not stated), the inhibition was 1.7% (inactive). With `Nc1nc(SCCOc2ccccc2)n[nH]1`, the inhibition was 28.3% (inactive). `CC(=O)Nc1ccc(NC(=O)CSCc2cnn(-c3ccccc3)c2-n2cccc2)cc1`: the inhibition is 92.4% (active).

For the compound `CN=C1SC(C(=O)O)CC(=O)N1C` (configuration not stated), the inhibition is -3.4% (inactive).

Consider `Cc1ccc(Oc2nc3ccccc3n3c(C)nnc23)cc1`, for which the inhibition is -14.5% (inactive).

On to `CC(C)CCNC(=O)CN(C(=O)Cn1nnc(-c2ccc(F)cc2)n1)C1CCCC1`, for which the inhibition was 17.8% (inactive). In the case of `CCCCC(=O)Nc1cc(C)c2c(=O)oc3ccccc3c2n1`, the inhibition is 16.3% (inactive). Regarding `Cc1ccc(S/C(=N\S(=O)(=O)c2ccc(Cl)cc2)c2ccccc2)cc1`, the inhibition was 24.1% (inactive). `CCCC(CCC(=O)OC)(C(=O)OCC)c1csc(N)n1` (configuration not stated): the inhibition was 73.6% (active). In the case of `CCOc1ccc(-c2nnc(-c3ccco3)o2)cc1`, the inhibition is 19% (inactive).

With `COc1ccc(C2OC(=O)CC2C(=O)NC(C)C)cc1` (configuration not stated), the inhibition was 19.5% (inactive).

Turning to `Cc1ccc(-n2c(Cc3cccs3)nnc2SCC(=O)OC(C)C)cc1`, the inhibition was 98.1% (active). The figure for `Cc1ccc(OCC(=O)Nc2ccc(-c3nnc(-c4ccco4)o3)cc2)cc1` is 44.4% (inactive); for `C/C(CC(O)(/C=N/O)c1ccccc1)=N\O` (configuration not stated) it is -13% (inactive). Regarding `COCCCNC(=O)CN1CCN(Cc2ccccc2Cl)C1=O`, the inhibition was -10.8% (inactive).

`CCOC(=O)C1=C(c2ccccc2)N=C2SCC(=O)N2C1c1ccc(O)c(OC)c1` (configuration not stated): the inhibition is 79.4% (active). The figure for `CNC(=O)/C(=C\C=C\c1ccccc1)NC(=O)c1ccc([N+](=O)[O-])cc1` is 23.9% (inactive).

As a reminder, the inhibition is the relative decrease from the control value, in per cent.

These data come from PubChem BioAssay AID778 (Sanford-Burnham Center for Chemical Genomics, 2007).
